Laboratory results: PubChem BioAssay (NCI)
Several values for one entry are separate records, joined by “and”; a condition that tells them apart may be missing. Equal entries are not always repeated. Compounds without any hit were thinned out: in the full panel of roughly 83,000, 20% have a hit.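 Negative percent growth values reflect cell death: -40 means 40% of the cells present at the start died, and -100 means all died.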 Unmarked numbers belong to inactive results. Activity calls are given as the source filed them. The calls were made as follows: active = growth percent below 10; inactive = the rest.

Legend:
Experiment in all cases: NCI-60 one-dose screen, 48 h (100 = growth as untreated, 0 = no growth, -100 = all killed)
Settings in all cases: 10 µM unless noted
SR leukemia = system: SR leukemia
RPMI-8226 leukemia = system: RPMI-8226 leukemia
OVCAR-8 ovarian = system: OVCAR-8 ovarian
OVCAR-5 ovarian = system: OVCAR-5 ovarian
OVCAR-4 ovarian = system: OVCAR-4 ovarian
SK-OV-3 ovarian = system: SK-OV-3 ovarian
IGROV1 ovarian = system: IGROV1 ovarian
OVCAR-3 ovarian = system: OVCAR-3 ovarian
HS 578T breast = system: HS 578T breast
NCI/ADR-RES ovarian = system: NCI/ADR-RES ovarian
T-47D breast = system: T-47D breast
BT-549 breast = system: BT-549 breast
MDA-MB-435 melanoma = system: MDA-MB-435 melanoma
SW-620 colon = system: SW-620 colon
MCF7 breast = system: MCF7 breast
HCT-116 colon = system: HCT-116 colon
HCC-2998 colon = system: HCC-2998 colon
KM12 colon = system: KM12 colon

**Q.** Which growth (SR leukemia) does the source give for `COc1cc(/C=C2/C=C(c3ccc(C(C)(C)C)cc3)N(CCc3ccc(S(N)(=O)=O)cc3)C2=O)cc(OC)c1OC` here?
**A.** Its growth is 18.4%.

**Q.** What about the growth (RPMI-8226 leukemia) of the same compound?
**A.** Its growth is -5.19% (active).

**Q.** What about the growth (OVCAR-8 ovarian) of the same compound?
**A.** Its growth is 57.4%.

**Q.** And the growth (OVCAR-5 ovarian)?
**A.** The growth was 91.4%.

**Q.** What about the growth (OVCAR-4 ovarian) of the same compound?
**A.** Its growth is 54.7%.

**Q.** What about the growth (SK-OV-3 ovarian) of the same compound?
**A.** Its growth is 79.9%.

**Q.** And the growth (IGROV1 ovarian)?
**A.** The growth was 70.5%.

**Q.** What about the growth (OVCAR-3 ovarian) of the same compound?
**A.** The growth was 48.8%.

**Q.** And the growth (HS 578T breast)?
**A.** The growth was 69.6%.

**Q.** What about the growth (NCI/ADR-RES ovarian) of the same compound?
**A.** Its growth is 71.8%.

**Q.** What about the growth (T-47D breast) of the same compound?
**A.** The growth was 18.2%.

**Q.** What about the growth (BT-549 breast) of the same compound?
**A.** The growth was 48.1%.

**Q.** What about the growth (MDA-MB-435 melanoma) of the same compound?
**A.** Its growth is 52.8%.

**Q.** What about the growth (SW-620 colon) of the same compound?
**A.** Its growth is 63.3%.

**Q.** And the growth (MCF7 breast)?
**A.** Its growth is 13.1%.

**Q.** And the growth (HCT-116 colon)?
**A.** Its growth is 23.5%.

**Q.** And the growth (HCC-2998 colon)?
**A.** Its growth is 32.2%.

**Q.** And the growth (KM12 colon)?
**A.** The growth was 43.8%.

**Q.** Which results are given for `O=C(/C=C/c1ccc([N+](=O)[O-])cc1)c1ccccc1`?
**A.** growth (SR leukemia): 7.6% (active); growth (RPMI-8226 leukemia): 41.6%; growth (OVCAR-8 ovarian): 98.3%; growth (OVCAR-5 ovarian): 106%; growth (OVCAR-4 ovarian): 98.1%; growth (SK-OV-3 ovarian): 92.5%; growth (IGROV1 ovarian): 87.3%; growth (OVCAR-3 ovarian): 99.6%; growth (HS 578T breast): 93.2%; growth (NCI/ADR-RES ovarian): 103%; growth (T-47D breast): 60.2%; growth (BT-549 breast): 93.6%; growth (MDA-MB-435 melanoma): 89.3%; growth (SW-620 colon): 72.1%; growth (MCF7 breast): 20.2%; growth (HCT-116 colon): 17%; growth (HCC-2998 colon): 102%; growth (KM12 colon): 57%

**Q.** How did the growth (SR leukemia) turn out when `Nc1nc(N)c2c(n1)NC(c1cccc(Nc3ccnc4cc(C(F)(F)F)ccc34)c1)CC(c1ccc(F)cc1)=N2` (stereo unspecified) was run?
**A.** Its growth is -7.72% (active).

**Q.** What about the growth (RPMI-8226 leukemia) of the same compound?
**A.** The growth was 3.03% (active).

**Q.** And the growth (OVCAR-8 ovarian)?
**A.** Its growth is 63.1%.

**Q.** And the growth (OVCAR-5 ovarian)?
**A.** Its growth is 108%.

**Q.** And the growth (OVCAR-4 ovarian)?
**A.** The growth was 57.9%.

**Q.** What about the growth (SK-OV-3 ovarian) of the same compound?
**A.** The growth was 63.1%.

**Q.** And the growth (IGROV1 ovarian)?
**A.** Its growth is 50.5%.

**Q.** And the growth (OVCAR-3 ovarian)?
**A.** The growth was 26.4%.

**Q.** And the growth (HS 578T breast)?
**A.** Its growth is 42.1%.

**Q.** What about the growth (NCI/ADR-RES ovarian) of the same compound?
**A.** The growth was 70.7%.

**Q.** And the growth (T-47D breast)?
**A.** The growth was 68.3%.

**Q.** What about the growth (BT-549 breast) of the same compound?
**A.** The growth was 100%.

**Q.** What about the growth (MDA-MB-435 melanoma) of the same compound?
**A.** Its growth is -24.7% (active).

**Q.** And the growth (SW-620 colon)?
**A.** Its growth is 26.4%.

**Q.** What about the growth (MCF7 breast) of the same compound?
**A.** The growth was 16.7%.

**Q.** What about the growth (HCT-116 colon) of the same compound?
**A.** Its growth is 22.4%.

**Q.** And the growth (HCC-2998 colon)?
**A.** The growth was 54%.

**Q.** And the growth (KM12 colon)?
**A.** The growth was 30.2%.

**Q.** With `CC1=CC(C)(C)NC(=S)N1c1ccc(Cl)cc1` as the compound, how does the growth (SR leukemia) read?
**A.** Its growth is 97.8% and 93%.

**Q.** And the growth (RPMI-8226 leukemia)?
**A.** The growth was 100%.

**Q.** And the growth (OVCAR-8 ovarian)?
**A.** The growth was 100% and 104%.

**Q.** What about the growth (OVCAR-5 ovarian) of the same compound?
**A.** Its growth is 95% and 104%.

**Q.** What about the growth (OVCAR-4 ovarian) of the same compound?
**A.** The growth was 103%.

**Q.** And the growth (SK-OV-3 ovarian)?
**A.** The growth was 122% and 93.2%.

**Q.** What about the growth (IGROV1 ovarian) of the same compound?
**A.** The growth was 96.4%.

**Q.** What about the growth (OVCAR-3 ovarian) of the same compound?
**A.** The growth was 110% and 104%.

**Q.** What about the growth (HS 578T breast) of the same compound?
**A.** Its growth is 102% and 113%.

**Q.** What about the growth (NCI/ADR-RES ovarian) of the same compound?
**A.** Its growth is 103% and 112%.

**Q.** What about the growth (T-47D breast) of the same compound?
**A.** The growth was 92.8% and 87.2%.

**Q.** And the growth (BT-549 breast)?
**A.** The growth was 99.1% and 110%.

**Q.** And the growth (MDA-MB-435 melanoma)?
**A.** The growth was 101% and 117%.

**Q.** And the growth (SW-620 colon)?
**A.** The growth was 100% and 115%.

**Q.** What about the growth (MCF7 breast) of the same compound?
**A.** Its growth is 101% and 97.3%.

**Q.** What about the growth (HCT-116 colon) of the same compound?
**A.** The growth was 99.6% and 89%.

**Q.** What about the growth (HCC-2998 colon) of the same compound?
**A.** Its growth is 105% and 100%.

**Q.** What about the growth (KM12 colon) of the same compound?
**A.** The growth was 101% and 105%.

**Q.** `O=[N+]([O-])c1cc(C(F)(F)F)ccc1Sc1ccc(C(F)(F)F)cc1[N+](=O)[O-]` was tested. Which growth (SR leukemia) did it give?
**A.** The growth was 7.21% (active).

**Q.** What about the growth (RPMI-8226 leukemia) of the same compound?
**A.** Its growth is 34.2%.

**Q.** What about the growth (OVCAR-8 ovarian) of the same compound?
**A.** The growth was 85.7%.

**Q.** What about the growth (OVCAR-5 ovarian) of the same compound?
**A.** Its growth is 132%.

**Q.** What about the growth (OVCAR-4 ovarian) of the same compound?
**A.** The growth was 44.6%.

**Q.** And the growth (SK-OV-3 ovarian)?
**A.** Its growth is 56%.

**Q.** And the growth (IGROV1 ovarian)?
**A.** The growth was 77.7%.

**Q.** And the growth (OVCAR-3 ovarian)?
**A.** The growth was 92.3%.

**Q.** And the growth (HS 578T breast)?
**A.** The growth was 66.3%.

**Q.** And the growth (NCI/ADR-RES ovarian)?
**A.** The growth was 82.5%.

**Q.** What about the growth (T-47D breast) of the same compound?
**A.** The growth was 70%.

**Q.** And the growth (BT-549 breast)?
**A.** Its growth is 79.3%.

**Q.** And the growth (MDA-MB-435 melanoma)?
**A.** The growth was 21.3%.

**Q.** What about the growth (SW-620 colon) of the same compound?
**A.** Its growth is 20.6%.

**Q.** What about the growth (MCF7 breast) of the same compound?
**A.** Its growth is 67.7%.

**Q.** And the growth (HCT-116 colon)?
**A.** The growth was 10.7%.

**Q.** And the growth (HCC-2998 colon)?
**A.** Its growth is 99.4%.

**Q.** And the growth (KM12 colon)?
**A.** The growth was 65.8%.

**Q.** What does the source list for `COc1cc(CNC(=O)CCCC/C=C/C(C)C)ccc1OCc1cn(-c2ccc([N+](=O)[O-])cc2)nn1`?
**A.** growth (SR leukemia): 62.2%; growth (RPMI-8226 leukemia): 61.8%; growth (OVCAR-8 ovarian): 82.9%; growth (OVCAR-5 ovarian): 99.1%; growth (OVCAR-4 ovarian): 87.2%; growth (SK-OV-3 ovarian): 76.7%; growth (IGROV1 ovarian): 90.4%; growth (OVCAR-3 ovarian): 92.7%; growth (HS 578T breast): 95.8%; growth (NCI/ADR-RES ovarian): 29%; growth (T-47D breast): 64%; growth (BT-549 breast): 80.4%; growth (MDA-MB-435 melanoma): 99.7%; growth (SW-620 colon): 99.8%; growth (MCF7 breast): 83.4%; growth (HCT-116 colon): 77.2%; growth (HCC-2998 colon): 108%; growth (KM12 colon): 90%

**Q.** For `Cc1ccc(-c2nc([P+](c3ccccc3)(c3ccccc3)c3ccccc3)c(Nc3ccccc3)o2)cc1`, which growth (SR leukemia) is on record?
**A.** The growth was -27.1% (active).

**Q.** What about the growth (RPMI-8226 leukemia) of the same compound?
**A.** The growth was -50.4% (active).

**Q.** What about the growth (OVCAR-8 ovarian) of the same compound?
**A.** The growth was -21.5% (active).

**Q.** What about the growth (OVCAR-5 ovarian) of the same compound?
**A.** The growth was 8.46% (active).

**Q.** What about the growth (OVCAR-4 ovarian) of the same compound?
**A.** Its growth is -5.24% (active).

**Q.** And the growth (SK-OV-3 ovarian)?
**A.** Its growth is -9.23% (active).

**Q.** And the growth (IGROV1 ovarian)?
**A.** The growth was 15%.

**Q.** What about the growth (OVCAR-3 ovarian) of the same compound?
**A.** The growth was -12.1% (active).

**Q.** And the growth (HS 578T breast)?
**A.** Its growth is -31.1% (active).

**Q.** What about the growth (NCI/ADR-RES ovarian) of the same compound?
**A.** The growth was -3.38% (active).

**Q.** What about the growth (T-47D breast) of the same compound?
**A.** Its growth is 8.18% (active).

**Q.** What about the growth (BT-549 breast) of the same compound?
**A.** Its growth is 2.14% (active).

**Q.** What about the growth (MDA-MB-435 melanoma) of the same compound?
**A.** The growth was -32.9% (active).

**Q.** What about the growth (SW-620 colon) of the same compound?
**A.** Its growth is -29.9% (active).

**Q.** What about the growth (MCF7 breast) of the same compound?
**A.** Its growth is 0.233% (active).

**Q.** And the growth (HCT-116 colon)?
**A.** Its growth is -22.2% (active).

**Q.** What about the growth (HCC-2998 colon) of the same compound?
**A.** Its growth is -51.5% (active).

**Q.** And the growth (KM12 colon)?
**A.** The growth was -35.1% (active).
